What was measured:
Assay in all cases: log2 ratio of Biotin-Ahx-Ub-VS probe labelling (fragment/DMSO); higher = less target engagement (more negative = stronger competition), active = hit call of the paper (q ≤ 0.05, log2 ratio ≤ -1)
Conditions in all cases: compound concentration: 200 uM; treatment time: 3 h
USP34 = USP34 (UniProt Q70CQ2)
Outline: (§1)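 Global-median-normalised Spectronaut label-free quantities were compared by unpaired t-test, and values are average log2 ratios of fragment over vehicle. Only proteins with ≥2 unique peptides were used. HEK293T lysate (495 µg per sample) was treated in triplicate with fragment at 200 µM or vehicle for 3 h and then with Biotin-Ahx-Ub-VS at 0.5 µM final for 1 h. Labelled DUBs were then NeutrAvidin-enriched, digested with LysC and trypsin, and run by diaPASEF LC-MS/MS.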

USP36 = molecular target: T1, USP36 (UniProt Q9P275)
T1 sequence (whole entry): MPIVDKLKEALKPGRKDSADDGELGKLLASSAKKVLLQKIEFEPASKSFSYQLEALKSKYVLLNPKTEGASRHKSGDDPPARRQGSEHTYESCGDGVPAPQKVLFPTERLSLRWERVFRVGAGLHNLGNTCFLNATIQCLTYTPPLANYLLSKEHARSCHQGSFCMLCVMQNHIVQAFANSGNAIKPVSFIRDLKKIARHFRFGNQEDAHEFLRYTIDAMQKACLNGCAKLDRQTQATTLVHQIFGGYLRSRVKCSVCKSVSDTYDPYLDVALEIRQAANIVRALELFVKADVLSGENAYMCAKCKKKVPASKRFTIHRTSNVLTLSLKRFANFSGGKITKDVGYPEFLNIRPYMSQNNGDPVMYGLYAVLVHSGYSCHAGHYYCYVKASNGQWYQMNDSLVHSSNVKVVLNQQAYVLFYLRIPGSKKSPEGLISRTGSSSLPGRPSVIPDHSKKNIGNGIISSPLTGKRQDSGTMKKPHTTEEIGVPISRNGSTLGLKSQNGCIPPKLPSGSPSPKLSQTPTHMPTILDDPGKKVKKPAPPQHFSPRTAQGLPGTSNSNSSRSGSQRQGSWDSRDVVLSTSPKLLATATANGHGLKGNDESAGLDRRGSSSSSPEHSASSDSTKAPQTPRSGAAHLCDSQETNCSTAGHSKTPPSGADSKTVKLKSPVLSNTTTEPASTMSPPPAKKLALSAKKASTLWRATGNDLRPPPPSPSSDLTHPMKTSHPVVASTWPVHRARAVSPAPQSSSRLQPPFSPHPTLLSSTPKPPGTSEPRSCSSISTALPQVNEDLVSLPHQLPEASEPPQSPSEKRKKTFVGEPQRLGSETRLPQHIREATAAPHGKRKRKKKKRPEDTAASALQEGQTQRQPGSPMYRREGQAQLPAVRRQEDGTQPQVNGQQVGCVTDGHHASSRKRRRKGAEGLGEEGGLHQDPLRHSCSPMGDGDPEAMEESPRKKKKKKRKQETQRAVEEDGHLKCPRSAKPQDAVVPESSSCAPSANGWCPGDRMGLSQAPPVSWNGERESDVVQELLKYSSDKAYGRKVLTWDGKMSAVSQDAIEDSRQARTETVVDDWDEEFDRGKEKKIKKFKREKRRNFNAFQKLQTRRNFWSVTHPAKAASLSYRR
Outline: as §1

USP38 = molecular target: T2, USP38 (UniProt Q8NB14)
T2 sequence (whole entry): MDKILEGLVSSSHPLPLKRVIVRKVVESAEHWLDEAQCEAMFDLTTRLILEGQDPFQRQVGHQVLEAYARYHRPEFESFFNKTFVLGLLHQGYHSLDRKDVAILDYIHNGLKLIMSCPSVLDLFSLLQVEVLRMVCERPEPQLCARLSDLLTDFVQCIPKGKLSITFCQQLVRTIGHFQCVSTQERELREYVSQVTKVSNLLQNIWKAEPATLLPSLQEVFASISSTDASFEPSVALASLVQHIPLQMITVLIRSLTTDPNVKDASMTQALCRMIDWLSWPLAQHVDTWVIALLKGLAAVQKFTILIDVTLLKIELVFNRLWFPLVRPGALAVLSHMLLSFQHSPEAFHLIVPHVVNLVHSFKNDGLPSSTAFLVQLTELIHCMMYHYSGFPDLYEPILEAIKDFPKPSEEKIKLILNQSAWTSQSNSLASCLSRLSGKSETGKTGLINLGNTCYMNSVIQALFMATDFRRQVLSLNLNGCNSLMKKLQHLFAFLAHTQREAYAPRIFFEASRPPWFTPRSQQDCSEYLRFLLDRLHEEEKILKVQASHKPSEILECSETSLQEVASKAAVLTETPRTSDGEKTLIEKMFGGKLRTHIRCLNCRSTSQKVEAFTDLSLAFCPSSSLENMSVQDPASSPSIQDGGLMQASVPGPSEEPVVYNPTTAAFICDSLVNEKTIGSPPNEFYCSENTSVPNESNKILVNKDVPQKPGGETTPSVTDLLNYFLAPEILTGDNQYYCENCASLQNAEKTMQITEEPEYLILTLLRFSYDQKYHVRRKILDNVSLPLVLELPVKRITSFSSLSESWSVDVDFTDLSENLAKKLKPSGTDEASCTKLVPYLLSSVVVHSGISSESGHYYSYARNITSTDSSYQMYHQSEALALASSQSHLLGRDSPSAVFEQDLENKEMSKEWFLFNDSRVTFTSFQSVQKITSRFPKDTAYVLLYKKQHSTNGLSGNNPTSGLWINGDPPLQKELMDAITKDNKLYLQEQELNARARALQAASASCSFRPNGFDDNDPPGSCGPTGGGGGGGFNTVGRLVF
Outline: as §1

USP39 = molecular target: T3, USP39 (UniProt Q53GS9)
T3 sequence (whole entry): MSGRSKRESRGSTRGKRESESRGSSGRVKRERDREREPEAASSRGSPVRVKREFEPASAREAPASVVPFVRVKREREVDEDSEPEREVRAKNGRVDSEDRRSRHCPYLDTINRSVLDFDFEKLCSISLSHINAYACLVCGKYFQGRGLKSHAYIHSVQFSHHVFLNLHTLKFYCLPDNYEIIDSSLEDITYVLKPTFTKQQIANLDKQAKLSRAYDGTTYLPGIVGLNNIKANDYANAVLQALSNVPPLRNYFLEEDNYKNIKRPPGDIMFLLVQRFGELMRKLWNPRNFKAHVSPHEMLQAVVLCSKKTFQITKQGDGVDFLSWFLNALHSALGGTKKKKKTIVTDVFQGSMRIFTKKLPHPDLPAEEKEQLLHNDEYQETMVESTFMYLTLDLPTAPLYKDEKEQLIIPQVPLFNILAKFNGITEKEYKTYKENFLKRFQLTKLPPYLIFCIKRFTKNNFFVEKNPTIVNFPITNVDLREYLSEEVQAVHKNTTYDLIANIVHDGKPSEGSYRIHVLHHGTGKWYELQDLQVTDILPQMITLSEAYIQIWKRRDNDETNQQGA
Outline: as §1

USP4 = molecular target: T4, USP4 (UniProt Q13107)
T4 sequence (whole entry): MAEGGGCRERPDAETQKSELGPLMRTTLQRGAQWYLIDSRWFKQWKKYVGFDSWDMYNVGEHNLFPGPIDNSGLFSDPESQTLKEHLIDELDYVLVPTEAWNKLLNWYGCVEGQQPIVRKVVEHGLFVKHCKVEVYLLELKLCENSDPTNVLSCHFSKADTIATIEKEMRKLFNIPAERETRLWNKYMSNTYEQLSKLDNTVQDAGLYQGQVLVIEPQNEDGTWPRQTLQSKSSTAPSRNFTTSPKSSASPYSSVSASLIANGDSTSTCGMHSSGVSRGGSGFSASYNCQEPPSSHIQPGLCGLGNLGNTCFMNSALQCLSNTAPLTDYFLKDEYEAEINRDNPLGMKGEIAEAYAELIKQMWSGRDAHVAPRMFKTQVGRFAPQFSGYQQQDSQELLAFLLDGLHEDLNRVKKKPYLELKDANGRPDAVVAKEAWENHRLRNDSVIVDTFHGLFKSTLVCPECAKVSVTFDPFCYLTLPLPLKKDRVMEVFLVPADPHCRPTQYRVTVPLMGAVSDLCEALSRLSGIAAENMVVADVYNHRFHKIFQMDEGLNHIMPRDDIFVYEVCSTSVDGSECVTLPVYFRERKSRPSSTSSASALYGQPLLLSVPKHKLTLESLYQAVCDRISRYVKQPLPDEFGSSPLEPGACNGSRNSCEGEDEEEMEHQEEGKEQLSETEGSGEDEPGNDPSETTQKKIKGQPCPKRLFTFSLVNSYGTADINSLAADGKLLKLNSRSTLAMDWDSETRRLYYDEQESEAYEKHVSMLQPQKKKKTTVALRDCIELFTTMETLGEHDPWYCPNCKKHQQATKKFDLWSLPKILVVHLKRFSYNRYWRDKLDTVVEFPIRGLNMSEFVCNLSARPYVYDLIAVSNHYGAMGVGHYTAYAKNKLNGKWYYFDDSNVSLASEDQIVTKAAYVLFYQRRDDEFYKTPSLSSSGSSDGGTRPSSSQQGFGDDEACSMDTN
Outline: as §1

Measured: log2 ratio of Biotin-Ahx-Ub-VS probe labelling

Chain of USP34 (Q70CQ2 whole entry, the tested form may be a part): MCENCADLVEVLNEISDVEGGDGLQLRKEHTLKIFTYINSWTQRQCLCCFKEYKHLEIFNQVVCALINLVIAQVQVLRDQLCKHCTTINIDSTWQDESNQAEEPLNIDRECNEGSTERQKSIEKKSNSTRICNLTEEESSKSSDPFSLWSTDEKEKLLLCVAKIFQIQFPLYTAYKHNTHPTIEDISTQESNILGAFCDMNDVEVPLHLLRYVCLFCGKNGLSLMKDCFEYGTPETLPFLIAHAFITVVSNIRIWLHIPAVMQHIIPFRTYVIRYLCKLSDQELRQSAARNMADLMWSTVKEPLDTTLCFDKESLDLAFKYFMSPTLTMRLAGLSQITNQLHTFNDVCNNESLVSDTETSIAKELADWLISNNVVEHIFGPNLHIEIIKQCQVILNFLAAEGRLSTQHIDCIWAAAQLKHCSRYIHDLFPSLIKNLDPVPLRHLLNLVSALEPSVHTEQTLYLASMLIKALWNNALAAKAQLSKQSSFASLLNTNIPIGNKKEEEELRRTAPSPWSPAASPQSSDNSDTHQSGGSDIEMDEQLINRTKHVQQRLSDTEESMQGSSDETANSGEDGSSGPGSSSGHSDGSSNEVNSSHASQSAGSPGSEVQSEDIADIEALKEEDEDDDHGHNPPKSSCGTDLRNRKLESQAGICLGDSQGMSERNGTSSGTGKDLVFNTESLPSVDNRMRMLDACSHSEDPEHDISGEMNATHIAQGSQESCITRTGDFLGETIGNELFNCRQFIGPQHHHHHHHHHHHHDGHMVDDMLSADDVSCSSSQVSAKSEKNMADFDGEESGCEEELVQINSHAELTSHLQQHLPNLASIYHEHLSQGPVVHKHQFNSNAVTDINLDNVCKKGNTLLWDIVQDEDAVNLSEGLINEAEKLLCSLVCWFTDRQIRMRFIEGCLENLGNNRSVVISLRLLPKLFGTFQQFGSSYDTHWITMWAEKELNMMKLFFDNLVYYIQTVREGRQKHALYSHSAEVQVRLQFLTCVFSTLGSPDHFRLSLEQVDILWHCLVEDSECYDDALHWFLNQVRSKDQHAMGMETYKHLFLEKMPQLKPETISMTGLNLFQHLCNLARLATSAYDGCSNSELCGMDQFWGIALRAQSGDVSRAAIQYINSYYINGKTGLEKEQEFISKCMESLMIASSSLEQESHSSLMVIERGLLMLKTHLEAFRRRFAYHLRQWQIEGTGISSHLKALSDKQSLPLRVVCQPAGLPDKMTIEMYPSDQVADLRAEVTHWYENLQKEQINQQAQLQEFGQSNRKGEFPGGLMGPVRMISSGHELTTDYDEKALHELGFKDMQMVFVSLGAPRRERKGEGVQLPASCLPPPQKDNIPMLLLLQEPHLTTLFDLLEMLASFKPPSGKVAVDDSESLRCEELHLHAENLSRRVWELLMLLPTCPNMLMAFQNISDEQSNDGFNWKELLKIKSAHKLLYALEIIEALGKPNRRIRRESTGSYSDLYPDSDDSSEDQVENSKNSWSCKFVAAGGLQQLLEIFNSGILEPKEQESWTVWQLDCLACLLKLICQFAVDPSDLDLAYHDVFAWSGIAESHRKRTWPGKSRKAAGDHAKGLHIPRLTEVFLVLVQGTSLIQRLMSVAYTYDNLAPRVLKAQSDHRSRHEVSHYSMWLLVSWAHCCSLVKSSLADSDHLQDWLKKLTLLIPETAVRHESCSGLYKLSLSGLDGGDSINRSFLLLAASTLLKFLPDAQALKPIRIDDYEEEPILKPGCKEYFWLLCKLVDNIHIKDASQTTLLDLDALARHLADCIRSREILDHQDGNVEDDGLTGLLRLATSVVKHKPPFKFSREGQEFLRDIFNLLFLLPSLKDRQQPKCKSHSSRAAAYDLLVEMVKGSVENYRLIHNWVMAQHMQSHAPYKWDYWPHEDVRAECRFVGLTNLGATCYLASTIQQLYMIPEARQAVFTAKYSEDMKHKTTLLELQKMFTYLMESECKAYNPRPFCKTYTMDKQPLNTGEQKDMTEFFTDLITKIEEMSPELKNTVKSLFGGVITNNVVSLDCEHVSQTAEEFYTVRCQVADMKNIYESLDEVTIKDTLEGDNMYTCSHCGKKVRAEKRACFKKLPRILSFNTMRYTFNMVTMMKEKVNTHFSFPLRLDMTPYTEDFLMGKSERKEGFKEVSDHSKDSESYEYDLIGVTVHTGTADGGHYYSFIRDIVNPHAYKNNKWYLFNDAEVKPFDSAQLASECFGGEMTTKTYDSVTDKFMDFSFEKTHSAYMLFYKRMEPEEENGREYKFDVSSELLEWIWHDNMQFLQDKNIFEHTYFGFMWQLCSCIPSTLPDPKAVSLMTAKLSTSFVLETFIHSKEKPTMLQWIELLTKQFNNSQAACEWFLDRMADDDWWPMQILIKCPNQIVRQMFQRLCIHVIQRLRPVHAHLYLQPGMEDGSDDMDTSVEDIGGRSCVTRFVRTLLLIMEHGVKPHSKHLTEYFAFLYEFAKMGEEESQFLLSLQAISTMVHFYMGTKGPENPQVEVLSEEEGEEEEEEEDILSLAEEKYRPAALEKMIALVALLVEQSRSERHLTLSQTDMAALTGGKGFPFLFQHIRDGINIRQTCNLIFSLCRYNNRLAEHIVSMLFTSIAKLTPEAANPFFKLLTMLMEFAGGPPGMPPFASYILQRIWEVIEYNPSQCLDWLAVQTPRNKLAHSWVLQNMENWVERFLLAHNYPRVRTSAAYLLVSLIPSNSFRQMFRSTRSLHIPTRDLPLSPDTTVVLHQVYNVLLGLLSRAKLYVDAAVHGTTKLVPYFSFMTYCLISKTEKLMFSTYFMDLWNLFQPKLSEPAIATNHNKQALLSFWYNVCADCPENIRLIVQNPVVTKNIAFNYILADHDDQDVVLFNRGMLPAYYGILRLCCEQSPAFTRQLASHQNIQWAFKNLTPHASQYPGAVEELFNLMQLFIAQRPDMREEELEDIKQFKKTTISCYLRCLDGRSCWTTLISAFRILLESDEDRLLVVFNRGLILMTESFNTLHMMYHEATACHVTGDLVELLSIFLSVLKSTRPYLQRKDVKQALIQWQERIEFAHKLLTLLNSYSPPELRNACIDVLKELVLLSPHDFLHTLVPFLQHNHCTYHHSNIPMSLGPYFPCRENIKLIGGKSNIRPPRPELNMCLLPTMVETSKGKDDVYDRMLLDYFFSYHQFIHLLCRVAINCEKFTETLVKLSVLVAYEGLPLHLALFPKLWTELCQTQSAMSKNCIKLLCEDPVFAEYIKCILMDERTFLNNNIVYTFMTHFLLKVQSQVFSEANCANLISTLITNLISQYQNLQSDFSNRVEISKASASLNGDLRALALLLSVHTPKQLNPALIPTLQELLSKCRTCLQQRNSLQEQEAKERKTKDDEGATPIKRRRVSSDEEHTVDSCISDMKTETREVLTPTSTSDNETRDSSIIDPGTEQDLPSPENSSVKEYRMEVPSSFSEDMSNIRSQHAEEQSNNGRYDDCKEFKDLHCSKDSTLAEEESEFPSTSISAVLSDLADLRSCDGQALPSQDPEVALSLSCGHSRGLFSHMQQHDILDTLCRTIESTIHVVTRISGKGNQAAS

Cc1ccc2nnc(CNC(=O)CCl)n2c1
inactive: USP34 -0.0797 | USP36 -0.0909 | USP38 -0.0516 | USP39 -0.108 | USP4 0.17

— the supplement of paper PMC11732987, “Enantioselective OTUD7B fragment discovery through chemoproteomics screening and high-throughput optimisation” (Communications Chemistry, 2025)
